Results as given in PubChem BioAssay (Tox21).
Inconclusive results are not listed. The source made the active and inactive calls. Unless noted, calls come from the whole dose curve.

Assays:
[1] = Nuclear factor erythroid 2-related factor 2/antioxidant responsive element (Nrf2/ARE) small molecule agonists: qHTS cell viability counter screen in human keratinocytes (AID 1919968; active = well fitted curve in the direction sought with a large enough effect in the repeat runs; an effect the other way counts as inactive or inconclusive; note: nearly all actives have a fitted effect of over 55% in size; note: potency is the fitted concentration of half-maximal effect)
Outline: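 KeratinoSens cells (HaCaT keratinocytes stably carrying an ARE-luciferase reporter) were seeded at 1,500 cells/well and rested 5 h at 37 C/5% CO2. They were then exposed to compounds in DMSO for 23 h. Viability was read by CellTiter-Fluor fluorescence after 1 h.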

[2] = Nuclear factor erythroid 2-related factor 2/antioxidant responsive element (Nrf2/ARE) small molecule agonists: luciferase reporter gene qHTS assay in human keratinocytes (AID 1919969); note: nearly all actives have a fitted effect of over 35% in size; note: potency is the fitted concentration of half-maximal effect
[3] = target: Gonadotropin-releasing hormone receptor (Homo sapiens) (UniProt P30968); assay: Human gonadotropin-releasing hormone receptor (GnRHR) small molecule agonists, calcium flux assay in GnRHR-HEK293 cells (AID 1920063); note: nearly all actives have a fitted effect of over 35% in size
Sequence of Gonadotropin-releasing hormone receptor (Homo sapiens) (P30968 whole entry, looked up): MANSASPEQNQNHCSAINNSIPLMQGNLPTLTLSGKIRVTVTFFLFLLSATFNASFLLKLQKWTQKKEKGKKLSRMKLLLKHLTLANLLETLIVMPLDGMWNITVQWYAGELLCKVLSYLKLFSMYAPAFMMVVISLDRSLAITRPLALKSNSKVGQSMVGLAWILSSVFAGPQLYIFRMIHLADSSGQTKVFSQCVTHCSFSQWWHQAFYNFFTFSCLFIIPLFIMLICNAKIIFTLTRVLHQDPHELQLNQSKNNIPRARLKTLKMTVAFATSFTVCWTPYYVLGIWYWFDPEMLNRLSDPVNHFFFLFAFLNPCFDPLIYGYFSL
Outline: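 HEK293 cells stably expressing human GnRHR were plated 18 h at 37 °C, loaded with calcium dye 1 h at 37 °C, then given compound in agonist mode; fluorescence (Ex/Em 480/540) read kinetically for 3 min at 1 s intervals.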

[4] = target: KiSS-1 receptor (Homo sapiens) (UniProt Q969F8); assay: Human kisspeptin (KISS1R) small molecule agonists, calcium flux assay in KISS1R-HEK293 cells (AID 1920064; active = well fitted curve in the direction sought with a large enough effect in the repeat runs; an effect the other way counts as inactive or inconclusive)
Sequence of KiSS-1 receptor (Homo sapiens) (Q969F8 whole entry, looked up): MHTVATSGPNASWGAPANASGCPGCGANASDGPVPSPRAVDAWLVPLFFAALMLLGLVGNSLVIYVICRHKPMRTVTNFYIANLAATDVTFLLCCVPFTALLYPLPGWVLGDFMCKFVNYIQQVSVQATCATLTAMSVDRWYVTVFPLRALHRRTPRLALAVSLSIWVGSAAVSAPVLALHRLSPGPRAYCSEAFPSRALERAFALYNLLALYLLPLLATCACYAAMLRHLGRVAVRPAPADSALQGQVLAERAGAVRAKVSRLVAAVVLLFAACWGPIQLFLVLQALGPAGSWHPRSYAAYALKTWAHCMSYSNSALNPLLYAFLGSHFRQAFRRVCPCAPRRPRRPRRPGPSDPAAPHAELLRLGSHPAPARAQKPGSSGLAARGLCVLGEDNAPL
Outline: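 HEK293 cells stably expressing human KISS1R were plated 18 h at 37 °C, loaded with calcium dye for 1 h at 37 °C, then given compound by pin tool. Fluorescence (Ex/Em 480/540) was read kinetically for 3 min.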

[5] = G protein-coupled receptor (GPCR) small molecule agonists, calcium flux assay: HEK293 wild type cell line counter screen (AID 1920065)
Outline: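 Cells were plated and cultured 18 h at 37 C/5% CO2, then loaded with calcium dye for 1 h at 37 C. Compounds in DMSO were pin-transferred in agonist mode, and fluorescence (Ex/Em 480/540) was read kinetically for 3 min at 1 s intervals.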

[6] = p53 small molecule agonists, cell-based qHTS assay with human liver microsomes (AID 1963577)
Outline: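 p53RE-bla reporter cells were pre-incubated 5 h at 37 C, then treated with compounds plus human liver microsomes (0.5 mg/mL final) and NADPH (0.5 mg/mL final) for 16 h at 37 C. Beta-lactamase activity was read by LiveBLAzer fluorescence after 2 h at room temperature.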

[7] = p53 small molecule agonists, cell-based qHTS assay with rat liver microsomes (AID 1963578)
Outline: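 p53RE-bla cells were exposed to compounds together with rat liver microsomes (0.5 mg/mL final) and NADPH (0.5 mg/mL final) for 16 h at 37 C, then read by LiveBLAzer beta-lactamase fluorescence after 2 h at room temperature.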

[8] = p53 small molecule agonists, cell-based qHTS assay with rat liver microsomes: qHTS cell viability counter screen (AID 1963580); note: nearly all actives have a fitted effect of over 45% in size
Outline: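 p53RE-bla HCT-116 cells were exposed 16 h at 37 C to compounds with rat liver microsomes (0.5 mg/mL) and NADPH (0.5 mg/mL). Viability was measured in the same wells as ATP content by CellTiter-Glo luminescence.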

[9] = p53 small molecule agonists, cell-based qHTS assay: qHTS cell viability counter screen (AID 1963581); note: nearly all actives have a fitted effect of over 45% in size
Outline: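 p53RE-bla HCT-116 cells were exposed to compounds for 16 h at 37 C; after the beta-lactamase FRET read in the same wells, CellTiter-Glo was added and luminescence (intracellular ATP) read after 30 min at room temperature.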

[10] = target: 5-hydroxytryptamine receptor 2A (Homo sapiens) (UniProt P28223); assay: 5-hydroxytryptamine receptor 2A (HTR2A) small molecule antagonists, cell-based qHTS assay (AID 1963586); note: nearly all actives have a fitted effect of over 45% in size
Sequence of 5-hydroxytryptamine receptor 2A (Homo sapiens) (P28223 whole entry, looked up): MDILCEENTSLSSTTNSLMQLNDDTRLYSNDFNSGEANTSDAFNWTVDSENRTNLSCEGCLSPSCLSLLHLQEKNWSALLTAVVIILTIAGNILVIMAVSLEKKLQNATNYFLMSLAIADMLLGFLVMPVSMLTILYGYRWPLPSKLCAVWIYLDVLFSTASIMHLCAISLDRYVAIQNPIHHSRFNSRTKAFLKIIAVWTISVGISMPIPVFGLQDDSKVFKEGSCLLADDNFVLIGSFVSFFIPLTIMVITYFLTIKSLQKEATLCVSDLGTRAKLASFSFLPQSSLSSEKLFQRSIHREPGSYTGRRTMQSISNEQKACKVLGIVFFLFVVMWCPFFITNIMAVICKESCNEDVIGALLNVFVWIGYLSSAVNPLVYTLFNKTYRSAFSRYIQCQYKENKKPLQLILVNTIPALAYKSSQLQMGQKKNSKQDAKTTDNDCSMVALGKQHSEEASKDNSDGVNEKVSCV
Outline: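 Antagonist-mode intracellular calcium assay: DOI (4 nM) added after 5 min compound pre-incubation at room temperature to dye-loaded HTR2A-CHO cells. Fluorescence followed for 3 min, sampled every second.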

[11] = target: 5-hydroxytryptamine receptor 2A (Homo sapiens) (UniProt P28223); assay: 5-hydroxytryptamine receptor 2A (HTR2A) small molecule agonists, cell-based qHTS assay (AID 1963587); note: nearly all actives have a fitted effect of over 30% in size
Outline: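 CHO cells stably expressing human HTR2A, plated 18 h, loaded with calcium dye 1 h at 37 C. Agonist mode: compounds added and intracellular calcium fluorescence recorded kinetically for 2 min at 1 sec intervals.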

[12] = target: Muscarinic acetylcholine receptor M1 (Homo sapiens) (UniProt P11229); assay: Cholinergic receptor muscarinic 1 (CHRM1) small molecule antagonists, cell-based qHTS assay (AID 1963588); note: nearly all actives have a fitted effect of over 40% in size
Sequence of Muscarinic acetylcholine receptor M1 (Homo sapiens) (P11229 whole entry, looked up): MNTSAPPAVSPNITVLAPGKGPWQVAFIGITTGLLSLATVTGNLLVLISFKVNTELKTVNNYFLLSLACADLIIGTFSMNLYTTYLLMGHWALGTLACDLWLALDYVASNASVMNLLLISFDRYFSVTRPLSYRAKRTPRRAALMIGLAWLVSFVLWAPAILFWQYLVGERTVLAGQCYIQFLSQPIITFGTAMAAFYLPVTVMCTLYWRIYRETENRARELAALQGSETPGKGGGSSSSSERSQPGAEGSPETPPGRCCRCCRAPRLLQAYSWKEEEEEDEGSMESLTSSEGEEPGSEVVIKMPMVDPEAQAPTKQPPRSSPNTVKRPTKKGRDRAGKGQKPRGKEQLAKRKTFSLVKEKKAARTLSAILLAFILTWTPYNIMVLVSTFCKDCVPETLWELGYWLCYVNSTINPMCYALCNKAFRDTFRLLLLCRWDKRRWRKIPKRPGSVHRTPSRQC
Outline: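 CHRM1-CHO calcium-flux assay, antagonist mode. Cells were seeded 18 h, dye-loaded 1 h at 37 C and given compound for 5 min at RT, then acetylcholine was added at 50nM. FDSS fluorescence was read 3 min; 15 concentrations, three runs.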

[13] = target: Muscarinic acetylcholine receptor M1 (Homo sapiens) (UniProt P11229); assay: Cholinergic receptor muscarinic 1 (CHRM1) small molecule agonists, cell-based qHTS assay (AID 1963589); note: nearly all actives have a fitted effect of over 35% in size
Outline: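 CHO cells stably expressing human CHRM1, seeded 18 h at 37 C/5% CO2, dye-loaded 1 h at 37 C, then given compound in agonist mode; intracellular calcium fluorescence read kinetically at 1 s intervals. Fifteen concentrations, three independent runs.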

[14] = cAMP Responsive Elements (CRE) small molecule agonists, cell-based qHTS assay (AID 1963590)
Outline: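 CRE-bla HEK 293T cells in DMEM with 10% dialyzed FBS, NEAA, pyruvate and 25 mM HEPES were plated 18 h at 37 C/5% CO2, then exposed to compounds in DMSO for 3 h before LiveBLAzer B/G FRET substrate addition.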

[15] = target: Beta-2 adrenergic receptor (Homo sapiens) (UniProt P07550); assay: Adrenergic beta2 receptor (ADRB2) small molecule antagonists, cell-based qHTS assay (AID 1963592); note: series mostly up to about 92 µM; nearly all actives have a fitted effect of over 50% in size
Sequence of Beta-2 adrenergic receptor (Homo sapiens) (P07550 whole entry, looked up): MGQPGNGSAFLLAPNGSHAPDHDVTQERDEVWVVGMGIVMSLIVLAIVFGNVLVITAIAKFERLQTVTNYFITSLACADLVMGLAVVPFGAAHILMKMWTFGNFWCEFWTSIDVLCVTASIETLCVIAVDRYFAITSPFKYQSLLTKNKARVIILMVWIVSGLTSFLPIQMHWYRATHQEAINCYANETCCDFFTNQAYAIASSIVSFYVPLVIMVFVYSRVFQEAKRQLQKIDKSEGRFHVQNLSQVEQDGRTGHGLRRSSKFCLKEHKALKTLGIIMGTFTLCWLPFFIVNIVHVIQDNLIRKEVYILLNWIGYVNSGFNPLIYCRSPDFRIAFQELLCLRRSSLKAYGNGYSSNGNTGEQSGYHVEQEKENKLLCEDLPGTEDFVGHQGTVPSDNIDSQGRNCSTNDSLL
Outline: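 Cells (CHO, stable ADRB2 overexpression) incubated 18-20hr at 37C; compounds added from DMSO; agonist mix (1nM isoproterenol, 100uM IBMX, 25uM Ro-20-1724) added; 0.5hr RT; d2-cAMP and anti-cAMP-cryptate added; 1hr RT; 665/615 nm read.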

[16] = target: D(2) dopamine receptor (Homo sapiens) (UniProt P14416); assay: Dopamine D2 receptor (DRD2) small molecule agonists, cell-based qHTS assay (AID 1963594); note: nearly all actives have a fitted effect of over 35% in size
Sequence of D(2) dopamine receptor (Homo sapiens) (P14416 whole entry, looked up): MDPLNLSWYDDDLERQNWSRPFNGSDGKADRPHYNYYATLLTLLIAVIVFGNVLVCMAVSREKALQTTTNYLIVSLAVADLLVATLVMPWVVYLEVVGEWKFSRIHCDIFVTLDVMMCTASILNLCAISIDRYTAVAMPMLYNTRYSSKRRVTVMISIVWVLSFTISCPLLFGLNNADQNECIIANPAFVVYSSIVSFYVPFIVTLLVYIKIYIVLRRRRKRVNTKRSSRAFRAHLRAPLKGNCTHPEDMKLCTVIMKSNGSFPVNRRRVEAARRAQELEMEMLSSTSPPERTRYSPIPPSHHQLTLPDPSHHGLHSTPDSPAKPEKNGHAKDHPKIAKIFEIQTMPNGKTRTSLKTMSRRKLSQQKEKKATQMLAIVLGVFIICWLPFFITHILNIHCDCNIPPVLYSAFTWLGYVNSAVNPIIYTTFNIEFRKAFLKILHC
Outline: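 HEK293 cells stably expressing human DRD2, pre-treated with PDE inhibitor Ro20-1724 (0.1 mM final) and compound 10 min at room temperature, then stimulated with NKH477 (200nM […]) for 30 min. cAMP read by HTRF (665/620 nm).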

[17] = target: D(2) dopamine receptor (Homo sapiens) (UniProt P14416); assay: Dopamine D2 receptor (DRD2) small molecule antagonists, cell-based qHTS assay (AID 1963595; active = well fitted inhibition curve with a large enough effect in the signal ratio in the repeat runs, with a control signal flat; the % refers to the signal ratio; note: potency is the fitted concentration of half-maximal effect)
Outline: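 DRD2-HEK293; 0.1 mM Ro20-1724; cpd 10 min RT; NKH477 200 nM + quinpirole 12 nM, 30 min RT; HTRF cAMP (cAMP-d2/anti-cAMP cryptate), 665/620 nm ratio after 1 h.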

[18] = cAMP Responsive Elements (CRE) small molecule antagonists, cell-based qHTS assay (AID 1963591; active = well fitted inhibition curve with a large enough effect in the signal ratio in the repeat runs, not every such curve was filed as active; the % refers to the signal ratio)
Outline: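 CRE-bla HEK293T cells were plated 18 h at 37 °C/5% CO2, pinned with compound in DMSO, then stimulated with NKH477 at 0.25 uM final for 3 h. LiveBLAzer B/G FRET substrate was added and plates incubated 2 h at room temperature.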

[19] = p53 small molecule agonists, cell-based qHTS assay (AID 1963582; active = well fitted activation curve with a large enough effect in the signal ratio in the repeat runs, not every such curve was filed as active; the % refers to the signal ratio)
Outline: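 p53RE-bla beta-lactamase reporter cells rested 5 h at 37 C/5% CO2, then received compounds in DMSO by pin transfer and were incubated 16 h at 37 C. LiveBLAzer B/G FRET substrate was loaded for 2 h at room temperature before fluorescence reading.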
% is set by controls: 0 for no effect and ±100 for the full control effect.

c1ccc(CNCCNCc2ccccc2)cc1
inactive: Potency [1] | Potency [2] | Potency [3] | outcome [4] | outcome [5] | Potency [6] | Potency [7] | Potency [8] | Potency [9] | Potency [10] | Potency [11] | Potency [12] | Potency [13] | Potency [14] | Potency [15] | Potency [16] | Potency [17]

Cc1ccc2nc(N)[nH]c(=O)c2c1Sc1ccncc1
inactive: Potency [1] | Potency [2] | Potency [3] | outcome [4] | outcome [5] | Potency [6] | Potency [7] | Potency [8] | Potency [9] | Potency [10] | Potency [11] | Potency [12] | Potency [13] | Potency [14] | Potency [18] | Potency [15] | Potency [16] | Potency [17]

Cc1ccc(-n2[nH]c(C)c(N=Nc3cccc(-c4cccc(C(=O)O)c4)c3O)c2=O)cc1C
active: Potency [1] 26.6 µM
inactive: Potency [2] | Potency [3] | outcome [4] | outcome [5] | Potency [6] | Potency [7] | Potency [8] | Potency [9] | Potency [11] | Potency [18] | Potency [15] | Potency [16] | Potency [17]

CC(C)=CCC1C(=O)N(c2ccccc2)N(c2ccccc2)C1=O
inactive: Potency [1] | Potency [3] | outcome [4] | outcome [5] | Potency [6] | Potency [7] | Potency [8] | Potency [9] | Potency [11] | Potency [12] | Potency [13] | Potency [16]
active: Potency [2] 29.8 µM

CCCN1C[C@H](CSC)C[C@@H]2c3cccc4[nH]cc(c34)C[C@H]21
inactive: Potency [1] | Potency [2] | Potency [3] | outcome [4] | outcome [5] | Potency [6] | Potency [7] | Potency [8] | Potency [9] | Potency [19] | Potency [15] | Potency [17]

O=C(O)c1ccc2c(c1)nc(C(=O)NC1CCN(C3CC3)CC1)n2Cc1cc(-c2ccc(Cl)s2)on1
inactive: activity change, negative = cytotoxicity [1] 2.24% [at 19 µM] | activity, positive = activation [2] 2.61% [at 19 µM] | activity change [3] -0.0073% [at 11.8 µM, stronger effect = higher value] | activation [4] -0.617% [at 15.8 µM] | activation [5] 0.0965% [at 11.8 µM] | activation [6] -1.92% [at 13.5 µM] | activation [7] -2.62% [at 13.6 µM] | activity change, negative = cytotoxicity [8] 1.71% [at 13.5 µM] | activity change, negative = cytotoxicity [9] 10.9% [at 13.5 µM] | activation [19] -1.36% [at 13.5 µM] | activity, negative = inhibition [10] -29.3% [at 12.7 µM] | activation [13] -0.218% [at 15.8 µM] | activity change, negative = inhibition [15] -20.8% [at 19 µM] | activation [16] 23% [at 19 µM] | activity change, negative = inhibition [17] -5.22% [at 18.9 µM]

CCC(=O)O[C@]1(C(=O)SCF)[C@H](C)C[C@H]2[C@@H]3C[C@H](F)C4=CC(=O)C=C[C@]4(C)[C@@]3(F)[C@@H](O)C[C@@]21C
inactive: Potency [1] | Potency [2] | Potency [3] | outcome [4] | outcome [5] | Potency [6] | Potency [7] | Potency [8] | Potency [9] | Potency [10] | Potency [11] | Potency [12] | Potency [13] | Potency [18] | Potency [15] | Potency [16] | Potency [17]

CCN(CC)CCNC(=O)c1cc(S(C)(=O)=O)ccc1OC
inactive: Potency [1] | Potency [2] | Potency [3] | outcome [4] | outcome [5] | Potency [6] | Potency [7] | Potency [8] | Potency [9] | Potency [19] | Potency [14] | Potency [18] | Potency [15] | Potency [16]
active: Potency [17] 15 µM
